# Bioassay records as filed in PubChem.
# Hits are enriched below; roughly 19% of the tested compounds scored in any of these assays.
# uPA surface inh: qHTS for Inhibitors of Cell Surface uPA Generation. Potency, µM (doses to about 38.3 µM), most hits filed as inhibitors. cell surface uPA generation assay, qHTS. 0.31% of 330,000 active. AID 540303, 2011; active = well fitted inhibition curve with a large enough effect; inconclusive = small, poorly fitted or top-dose-only effect; inactive = no such curve, though single readings can be large or run the other way; tested in mouse RAW 264.7 cells; note: nearly all actives have a fitted effect of over 55% in size
# TDP1 cell noCPT: qHTS for Inhibitors of human tyrosyl-DNA phosphodiesterase 1 (TDP1): qHTS in cells in absence of CPT | DT40 Tdp1-/- hTDP1 cells, no CPT, ATP luminescence, 48 h | Potency, µM (highest dose often 46.2 µM), actives largely listed as inhibitors | 15% of 420,000 active; note: nearly all actives have a fitted effect of over 55% in size
#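 Chicken DT40 Tdp1-/- cells stably complemented with human TDP1 were seeded at 400 cells/well with DMSO in place of 20 nM camptothecin. After compound pinning, cells grew at least 48 hr at 37 °C; viability read by CellTiter-Glo luminescence.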
# TDP1 cell CPT: qHTS for Inhibitors of human tyrosyl-DNA phosphodiesterase 1 (TDP1): qHTS in cells in presence of CPT. chicken DT40 Tdp1-/-;hTDP1 cells + 20 nM CPT, ATP luminescence, 48 h. Potency, µM (top dose mostly 46.2 µM), most hits filed as inhibitors. 12% of 420,000 active; note: nearly all actives have a fitted effect of over 55% in size
#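 Chicken DT40 Tdp1-/- cells complemented with human TDP1, 400 cells/well, exposed to compounds plus 20 nM camptothecin for at least 48 h at 37 C; viability read as ATP content by CellTiter-Glo luminescence.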
# HT1080NT lethal: qHTS for induction of synthetic lethality in tumor cells producing 2HG: qHTS for the HT-1080-NT fibrosarcoma cell line. 1.6% of 360,000 active. Potency, µM (doses to about 46.1 µM), usual class: cytotoxic. AID 686970, 2013. HT-1080-NT fibrosarcoma viability, CellTiter-Glo ATP luminescence, 48 h;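 note: NT is the 2HG producing partner of a matched IDH1 knockdown line; nearly all actives have a fitted effect of over 55% in size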
#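 Luminescent CellTiter-Glo readout after 48 hours of compound exposure at 37 degrees C defined viability of HT-1080-NT cells. Activity was normalized to DMSO wells and cell-free media wells; concentration-response curves were fitted and assigned curve classes.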
# IL1B secr inh: qHTS for Inhibitors of Inflammasome Signaling: IL-1-beta AlphaLISA Primary Screen. THP-1 LPS/ATP IL-1B secretion, AlphaLISA, 16 h; hits give low values. activity change, % at 57.5 µM. 4.7% of 360,000 active. AID 743279, 2014; in the data active = activity change below about -50%; inconclusive = mostly about -30% to -49%
#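 THP-1 cells pretreated 1 hr with compounds (up to 57.5 uM final), then stimulated with LPS (250 ng/mL final) plus ATP (1.25 mM final); secreted IL-1B measured by AlphaLISA after 16 hr, decreased signal indicating inhibition.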
# HT1080 IDH1KD tx: qHTS for induction of synthetic lethality in tumor cells producing 2HG: qHTS for the HT-1080-IDH1KD cell line | Potency, µM (titrated, usually from 46.1 µM), usual class: cytotoxic | HT-1080 IDH1 knockdown viability, ATP luminescence, 48 h | AID 686971, 2013 | 2% of 360,000 active
#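 Using the IDH1-knockdown HT-1080 line run in the same batch and compound series as the NT line, viability after 48 h at 37 °C was determined by CellTiter-Glo luminescence and expressed as % activity.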
# Hits are given with their value; 0 = inactive; ? = inconclusive; - = not tested or not shown; [ ] = dose if it differs, or a comment. Unless noted, calls come from the whole dose curve; as a rule, active = well fitted curve in the direction sought with a large enough effect; inconclusive = small, poorly fitted or top-dose-only effect, or another doubt; inactive = no such curve, though single readings can be large; an effect the other way counts as inactive or inconclusive.
SMILES,uPA surface inh,TDP1 cell noCPT,TDP1 cell CPT,HT1080NT lethal,IL1B secr inh,HT1080 IDH1KD tx
COc1cccc(N2CCN(C(=O)Cn3nc(C)n4c(cc5c(OC)cccc54)c3=O)CC2)c1,-,0,0,-,-,-
Cc1ccc(C)c(C(C)NC(=O)Cc2cccs2)c1 (configuration not stated),0,0,0,0,0,0
COc1ccc(NCc2ccc3c(c2)OCO3)cc1Cl,0,0,0,0,-93,0[9.24 µM]
COc1cc(-c2nc(-c3ccccc3)c(-c3cc([N+](=O)[O-])ccc3C)[nH]2)cc(OC)c1OC,0,16µM,18µM,0,0,0
COc1ccccc1N(CC(=O)NCCSCc1ccc(C)cc1)S(=O)(=O)c1ccccc1,0,?,?,0,0,0
CCCCNC(=O)Nc1ncn[nH]1,0,0,0,0,0,0
COCCn1c(=NC(=O)CCS(=O)(=O)c2ccccc2)sc2c(OC)ccc(OC)c21,0,?,?,0,0,0
O=C(CCNc1ccc(F)cc1)c1cc2ccccc2o1,0,16µM,8.2µM,0,?,0
COC(=O)c1c(N)sc(Cc2ccccc2)c1C,0,0,0,0,0,0
CC(/C=C/c1ccccc1)=N\NC(N)=S,0,21µM,18µM,0,0,0
COc1ccc(-c2nnc(CSc3ncnc4sc5c(c34)CCC5)o2)cc1OC,0,10µM,?,0,0,0
COC(=O)C[C@H]1C[C@H]2c3cc(NS(=O)(=O)c4cccc(OC)c4)ccc3O[C@H]2[C@@H](CO)O1,-,0,0,0,0,0
CCCCC[C@@H](C)N1C[C@H](COCc2ccccc2)Oc2cc(N3CC[C@@H](N(C)C)C3)ccc2S1(=O)=O,-,21µM,23µM,12µM,-92,10µM
COc1ccc(C(=O)NNC(=S)NC(=O)c2cccc([N+](=O)[O-])c2)cc1,0,18µM,?,0,0,?
COC(C(=O)N1CCC(CCC(=O)Nc2ccccc2)CC1)c1ccccc1 (configuration not stated),0,9.2µM,20.6µM,0,0,0
COc1ccc2oc(-c3ccccc3)c(C(=O)O)c2c1,0,0,0,0,0,0
CC1CCCN(C(=O)c2ccc3c(=O)n4nc(Nc5ccccc5)sc4nc3c2)C1 (configuration not stated),-,?,0,0,0,0
NC(=O)c1cc(S(=O)(=O)N2CCN(c3ccc([N+](=O)[O-])cc3)CC2)cs1,0,?,?,0,0,0
N#CCCn1cc(C(=O)N2CCCCC2)c(-c2ccc([N+](=O)[O-])cc2)n1,0,0,0,0,0,0
CC(=O)SC1CC2=CC(=O)CC[C@@]2(C)C2CC[C@@]3(C)[C@@H](CC[C@@]34CCC(=O)O4)C12 (some centres not stated),-,16µM,13µM,-,-,-
CCOc1ccc2oc(=O)cc(CN3CCN(Cc4ccc(C)cc4)CC3)c2c1,-,14.6µM,23.1µM,-,-,-
Cc1cc(/C=C(\C#N)C(=O)OCC(=O)Nc2ccc(OC(F)F)cc2)c(C)n1CC(C)C,0,?,?,0,0,0
O=C(O)c1c(-c2ccccc2)oc2ccc(O)cc12,0,0,0,0,0,0
c1ccc(COc2ncnc3c2ncn3CCCNCc2ccc3c(c2)OCO3)cc1,0,?,?,0,0,0
CCOc1ccc(CCNC(=O)c2cc(Nc3ccc(C)cc3C)nc3ccccc23)cc1OCC,-,8.2µM,8.2µM,-,-,-
SMILES,uPA surface inh,TDP1 cell noCPT,TDP1 cell CPT,HT1080NT lethal,IL1B secr inh,HT1080 IDH1KD tx
C[C@@H]1C(=O)O[C@H]2[C@H](O)[C@@]34[C@H]5C[C@@H](C(C)(C)C)[C@]36[C@@H](OC(=O)[C@@H]6O)O[C@@]4(C(=O)O5)[C@@]12O,0,0,0,0,0,0
O=C(NN=C1CCCCCCCCCCC1)c1cccc(S(=O)(=O)N2CCOCC2)c1,0,0,0,0,0,0
COC(=O)CNC(=O)c1sc2ncn(CC(=O)Nc3ccc(C)c(Cl)c3)c(=O)c2c1C,0,0,?,0,-81,0
N#CC(C#N)=CC1=C2OC(c3ccccc3)=CC(c3ccccc3)=C2CCC1,0,13µM,26µM,0,0,0
Cc1ccc(C(=O)/C=C/c2cn(CC(O)CN3CCCCCC3)c3ccccc23)cc1 (configuration not stated),-,21µM,12µM,-,-,-
Cc1ccccc1NC(=O)c1c(C)oc2ccc(O)c(CN3CCC(C)CC3)c12,-,23.1µM,16.4µM,-,-,-
Cc1ccc(CC(=O)Nc2ccncc2)cc1,0,4.6µM,5.8µM,0,0,0
CCOC(=O)CC1=CCc2c1ccc(OC)c2OC,0,0,0,0,0,?
C=CCn1c(=NC(=O)c2cccs2)sc2cccc(OC)c21,0,16µM,?,0,0,0
CCOC(=O)C1=C(C)N(CCCC(=O)O)C(=O)NC1c1ccc(OC)cc1 (configuration not stated),0,0,0,0,0,0
CC(CCc1ccc(O)cc1)NCCc1ccc(O)c(O)c1 (configuration not stated),7.9µM,15µM,27µM,?,?,?
Nc1nc2ccc(Cl)cc2cc1C(=O)NC1CC1,-,0,0,0,0,0
CCN1CCN(C(c2ccc(F)cc2)c2sc3nc(-c4ccco4)nn3c2O)CC1 (configuration not stated),-,?,0,-,-,-
CCOC(=O)c1ccc(NS(=O)(=O)c2ccc(-c3coc(C)n3)cc2)cc1,0,0,0,0,0,0
C[C@@H]1CN([C@H](C)CO)C(=O)CCCn2nncc2CO[C@@H]1CN(C)S(=O)(=O)c1ccc2ccccc2c1,-,?,0,0,0,0
CC(C)C1C(=O)N(Cc2cn(CCC3OCCO3)nn2)CCS(=O)(=O)N1Cc1ccc(-c2cccc(CO)c2)cc1 (configuration not stated),-,23µM,?,0,0,0
CN(CC(=O)O)c1ccc(/C=C/c2ccnc3ccccc23)cc1,-,20µM,11.2µM,-,-,-
Cc1ccc(C)n1-c1ccc(N(C)C)cc1,0,29µM,?,0,?,0
CN(CCOc1ccc(Br)cc1)CC(O)COc1ccc(C#N)cc1 (configuration not stated),0,4.1µM,?,21µM,-87,?
Cc1nc2c3cc(F)ccc3n(Cc3ccc(F)cc3)c2s1,3.5µM,8.2µM,?,0,0,?
